This is a sample that favours compounds with a hit; in the whole collection about 18% have one here.
RORgamma inh: blocks mouse ROR gamma transcriptional activity. Potency, µM (highest dose often 53.6 µM), actives largely listed as inhibitors. Drosophila S2 Gal4-RORgamma UAS-luciferase reporter, 20 h. 310,000 tested, 5.4% active; also: nearly all actives have a fitted effect of over 60% in size
Target sequence (P51450 whole entry, looked up, the tested form may be a part): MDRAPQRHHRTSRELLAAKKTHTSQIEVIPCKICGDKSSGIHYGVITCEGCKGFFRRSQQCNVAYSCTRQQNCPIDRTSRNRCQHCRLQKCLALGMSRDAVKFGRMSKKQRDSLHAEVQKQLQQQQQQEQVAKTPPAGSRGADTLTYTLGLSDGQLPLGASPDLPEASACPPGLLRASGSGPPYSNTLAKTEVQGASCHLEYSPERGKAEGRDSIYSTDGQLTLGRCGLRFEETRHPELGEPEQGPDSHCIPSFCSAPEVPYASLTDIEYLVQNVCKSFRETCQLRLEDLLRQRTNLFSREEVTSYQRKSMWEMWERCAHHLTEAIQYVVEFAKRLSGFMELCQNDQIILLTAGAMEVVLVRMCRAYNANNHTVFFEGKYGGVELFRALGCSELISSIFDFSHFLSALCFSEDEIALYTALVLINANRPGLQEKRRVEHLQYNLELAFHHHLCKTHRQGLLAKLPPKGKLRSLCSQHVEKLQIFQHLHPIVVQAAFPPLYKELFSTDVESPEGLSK
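Stably transfected Drosophila Schneider cells are the test system, with ROR gamma fused to Gal4 and luciferase under UAS control; luminescence is read after 20 hr of 700 uM copper sulfate induction at ambient temperature.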
IL1B secr inh: inhibitors of inflammasome signaling (IL-1 beta secretion); THP-1 LPS/ATP IL-1B secretion, AlphaLISA, 16 h; hits give low values; activity change, % at 57.5 µM; 360,000 tested, 4.7% active; in the data active = activity change below about -50%; inconclusive = mostly about -30% to -49%
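Secreted IL-1B measured by AlphaLISA bead assay after 16 h compound exposure of THP-1 cells; compounds (final up to 57.5 uM) added 1 h before LPS (250 ng/mL) and ATP (1.25 mM) stimulation; lower signal means less secretion.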
TDP1 cell CPT: DT40-hTDP1 cell growth loss with CPT; chicken DT40 Tdp1-/-;hTDP1 cells + 20 nM CPT, ATP luminescence, 48 h; Potency, µM (titrated, usually from 46.2 µM), actives largely listed as inhibitors; 420,000 tested, 12% active; AID 686979; also: nearly all actives have a fitted effect of over 55% in size
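Cell growth measured by CellTiter-Glo luminescence after a minimum 48 h, 37 C compound exposure with 20 nM CPT in Tdp1-knockout DT40 cells stably expressing hTDP1, seeded 400/well; qHTS titration format.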
LDHA inh: blocks human lactate dehydrogenase A; 480,000 tested, 0.15% active; P00338; activity change, % (values are at about 110 or 230 µM); purified LDHA, NADH/diaphorase-resazurin fluorescence; hits give low values; in the data active = activity change below about -30%; inconclusive = mostly about -25% to -30%
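Enzyme activity of human lactate dehydrogenase 5 (2 nM; 0.06 mM NADH, 0.2 mM pyruvate, 5 min, RT) is measured via a resazurin/diaphorase fluorescence readout of residual NADH.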
Gal4-VP16 FLuc: counter-screen for ROR gamma inhibitors: Gal4-VP16 reporter | AID 2546 | Drosophila S2 Gal4-VP16 UAS-luciferase, luminescence, 20 h | Potency, µM (series often up to 53.6 µM), usual class: inhibitors | 310,000 tested, 3.5% active;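 also: Gal4-VP16 expression switched on by copper sulfate through the metallothionein promoter; nearly all actives have a fitted effect of over 50% in size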
TDP1 cell noCPT: qHTS for Inhibitors of human tyrosyl-DNA phosphodiesterase 1 (TDP1): qHTS in cells in absence of CPT; DT40 Tdp1-/- hTDP1 cells, no CPT, ATP luminescence, 48 h; 420,000 tested, 15% active; Potency, µM (highest dose often 46.2 µM), hits mostly inhibitors; also: nearly all actives have a fitted effect of over 55% in size
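Chicken DT40 Tdp1-/- cells complemented with human TDP1, screened without camptothecin (DMSO vehicle only), 400 cells/well. Compounds pin-transferred, cells incubated at 37 °C for at least 48 hr. Growth read as ATP-dependent luminescence (CellTiter-Glo, 30 min at RT).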
Hits are given with their value; [ ] = another dose, or the depositor's remark. Unless noted, calls follow the shape of the dose curve; as a rule, active = well fitted curve in the direction sought with a large enough effect; inconclusive = small, poorly fitted or top-dose-only effect, or another doubt; inactive = no such curve, though single readings can be large; an effect the other way counts as inactive or inconclusive.

For COc1ccccc1C(=O)Oc1ccc(F)cc1C(=O)/C=C/c1ccccc1Cl the results were LDHA inh inactive.
For COc1ccc(OC)c(NC(=O)Cn2ccc3cc(Cl)ccc32)c1 the results were LDHA inh inactive.
For CC(=O)Nc1nc(-c2cccs2)cs1 the results were RORgamma inh inactive, IL1B secr inh inactive, TDP1 cell CPT inactive, LDHA inh inactive, Gal4-VP16 FLuc inactive and TDP1 cell noCPT inactive.
CCc1ccc(N2CN(CCc3ccccc3)CNC2=S)cc1 was read as RORgamma inh 1.26µM, IL1B secr inh inactive, TDP1 cell CPT inconclusive, LDHA inh inactive, Gal4-VP16 FLuc 6.31µM and TDP1 cell noCPT 29.1µM.
Screening O=C(N/N=C/c1ccccn1)c1cc(-c2ccc(Br)s2)[nH]n1 returned RORgamma inh 17.8µM, IL1B secr inh inactive, TDP1 cell CPT inconclusive, LDHA inh inactive, Gal4-VP16 FLuc inactive and TDP1 cell noCPT inconclusive.
Screening CCC(C)Cc1c(C)sc2nc(CNc3ccc4c(c3)OCO4)[nH]c(=O)c12 (stereo unspecified) returned LDHA inh inactive.
COc1cc(OC)cc(C(=O)N2CC(=O)Nc3ccccc32)c1 was read as RORgamma inh inactive, IL1B secr inh inactive, TDP1 cell CPT 1.5µM, LDHA inh inactive, Gal4-VP16 FLuc inactive and TDP1 cell noCPT 1.3µM.
CCN(CC)C(C)CNC(=O)NC1CC1 (stereo unspecified) was read as LDHA inh inactive.
For Cc1sc(NC(=S)NC(=O)c2ccco2)c(C(N)=O)c1C the results were RORgamma inh inactive, IL1B secr inh inactive, TDP1 cell CPT inactive, LDHA inh inactive, Gal4-VP16 FLuc inactive and TDP1 cell noCPT inactive.
For CC(Sc1ncnc2nc[nH]c12)c1ccccc1 (stereo unspecified) the results were LDHA inh inactive.
For CNC(=O)c1ccc(-c2sc3nc(N4CCOCC4)c4c(c3c2N)CCCC4)o1 the results were RORgamma inh inactive, IL1B secr inh inactive, TDP1 cell CPT 21µM, LDHA inh inactive, Gal4-VP16 FLuc inactive and TDP1 cell noCPT 15µM.
Screening Cn1c(CCN2CCCCC2)nc2cc(NC(=O)COc3ccc(Cl)cc3)ccc21 returned RORgamma inh inactive, IL1B secr inh -83, TDP1 cell CPT inconclusive, LDHA inh inactive, Gal4-VP16 FLuc inactive and TDP1 cell noCPT inconclusive.
Cc1ccc(/C=C/c2onc(C)c2S(=O)(=O)N2CCC(C(=O)NCc3ccco3)CC2)cc1 was read as TDP1 cell CPT inactive, LDHA inh inactive and TDP1 cell noCPT inactive.
CC(C)=C1CCC(C)CC1=NNC(N)=S (stereo unspecified) was read as IL1B secr inh inconclusive, TDP1 cell CPT inconclusive, LDHA inh inactive and TDP1 cell noCPT 21µM.
Screening Cc1nc(Nc2ccc3c(c2)OCCO3)c2oc3ccccc3c2n1 returned RORgamma inh inactive, IL1B secr inh -83.8, TDP1 cell CPT inconclusive, LDHA inh inactive, Gal4-VP16 FLuc inactive and TDP1 cell noCPT 20.6µM.
`C=CCn1c(C(=O)NCCCOCC)cc2cc(S(=O)(=O)N(C)C)ccc21` gave LDHA inh inactive.
CC(/C=N/Nc1nnc2c(n1)[nH]c1ccccc12)=C\c1ccco1 was read as RORgamma inh inactive, IL1B secr inh inactive, TDP1 cell CPT 26µM, LDHA inh inactive, Gal4-VP16 FLuc inactive and TDP1 cell noCPT inconclusive.
Screening Cn1cccc1/C=N/NC(=O)c1cc(-c2cccs2)nc2ccccc12 returned RORgamma inh 7.1µM, IL1B secr inh inactive, TDP1 cell CPT 8.2µM, LDHA inh inactive, Gal4-VP16 FLuc inconclusive and TDP1 cell noCPT 5.8µM.
COc1ccc(-c2c(C#Cc3ccc(N(C)C)cc3)c3ccccc3n2C)cc1 was read as IL1B secr inh inactive, TDP1 cell CPT 23µM, LDHA inh inactive and TDP1 cell noCPT inconclusive.
Screening O=C(O)Cn1cc(C(C(=O)O)N2CCN(c3ccccc3)CC2)c2ccccc21 (stereo unspecified) returned LDHA inh inactive.
`COc1nc(-c2ccc(C)cc2)ccc1-c1noc(C)n1` gave LDHA inh inactive.
O=C(NNC(=O)c1ccc(Cl)c(Cl)c1)c1ccncc1 was read as IL1B secr inh inactive, TDP1 cell CPT inactive, LDHA inh inactive and TDP1 cell noCPT inactive.
For CCOc1cc(CNCCO)cc(Br)c1OCc1ccccc1 the results were RORgamma inh inactive, IL1B secr inh -80, TDP1 cell CPT 18µM, LDHA inh inactive, Gal4-VP16 FLuc inactive and TDP1 cell noCPT 16µM.
CCOc1ccc(NC(=O)c2ccc(Cl)cc2Cl)c2cccnc12 was read as LDHA inh inactive.
For Cc1cccc2nc(-c3ccccn3)c(Nc3ccccc3)n12 the results were TDP1 cell CPT 4.11µM, LDHA inh inactive and TDP1 cell noCPT 4.11µM.
Screening CSc1ccccc1NC(=S)Nc1cc(C)cc(C)c1 returned RORgamma inh 6.31µM, IL1B secr inh inactive, TDP1 cell CPT inactive, LDHA inh inactive, Gal4-VP16 FLuc 14.1µM and TDP1 cell noCPT inconclusive.
For CC(C)Cc1nc(C#N)c(NCC(c2cccs2)N2CCOCC2)o1 (stereo unspecified) the results were LDHA inh inactive.
`CCOc1ncccc1C(=O)N(Cc1nnc(-c2ccccc2Cl)o1)C1CC1` gave LDHA inh inactive.
Screening CCOC(=O)c1cn(Cc2c(C)c(C)c(C)c(C)c2C)nn1 returned RORgamma inh inactive, IL1B secr inh inactive, TDP1 cell CPT 16µM, LDHA inh inactive, Gal4-VP16 FLuc inactive and TDP1 cell noCPT 23µM.
CCc1ccc(N2CC(C(=O)N/N=C/c3cc([N+](=O)[O-])ccc3O)CC2=O)cc1 (stereo unspecified) was read as RORgamma inh 4.47µM, IL1B secr inh inactive, TDP1 cell CPT inconclusive, LDHA inh inactive, Gal4-VP16 FLuc 10µM and TDP1 cell noCPT inconclusive.
For CCc1ccc(S(=O)(=O)N2CCN(c3ccc(NCc4ccccc4)nn3)CC2)cc1 the results were LDHA inh inactive.
`O=C(N/N=C/c1cccnc1)c1cc(-c2cccs2)nc2ccccc12` gave RORgamma inh inactive, IL1B secr inh inactive, TDP1 cell CPT inconclusive, LDHA inh inactive, Gal4-VP16 FLuc inactive and TDP1 cell noCPT 16µM.
Screening CCOC(=O)c1c(N2C(=O)C=CC2=O)sc(C)c1C returned RORgamma inh 4.47µM, IL1B secr inh -95.8, TDP1 cell CPT 1.16µM, LDHA inh inactive, Gal4-VP16 FLuc inactive[0.365 µM] and TDP1 cell noCPT 2.59µM.
